This is an account of results in PubChem BioAssay (EPA / NIEHS).

SMILES strings stand for the structures. Results filed as inconclusive are left out. More than one record can exist for a structure, and the calls need not agree. Active and inactive are the calls of the source. The calls were made as follows, unless noted: active = hit-call score of the fitted dose curve at least 0.9, where 1 is the maximum; inconclusive = response in the unintended direction; inactive = score below 0.9.

What is called AC50 is the concentration at which the activity in the assay is half-maximal.

Assay [1] is described as follows: ATG_XTT_Cytotoxicity: Cytotoxicity Assessment in the Attagene TRANS-FACTORIAL HepG2 Assay (AID 2283584).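 As to AC50: cells exposed to compound for 24 h before reading; active means loss of viability signal versus DMSO baseline.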 An outline of the steps:
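Cells: human HepG2, transiently transfected with MRTU reporter constructs. Exposure 24 h. Readout: XTT, cell number. Baseline/neg ctrl DMSO; loss-of-signal scored.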

Assay [2] in a line: CEETOX_H295R_TESTO: CeeTox H295R High-throughput Steroidogenesis Assay for Testosterone (TESTO) (AID 2283457; active = hit-call score of the fitted dose curve at least 0.9, where 1 is the maximum; inactive = score below 0.9;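 as to AC50: cells exposed to chemicals for 48 h before medium collection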). As to conditions: actives raise or lower the signal. An outline of the steps:
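H295R, passage ≤10, 48 h dosing; media extracted with MTBE → HPLC-MS/MS for testosterone; 7-pt standard curve sets LLOQ/ULOQ; bidirectional fit vs DMSO; MTT viability same wells.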

A short description of assay [3]: TOX21_p53_BLA_p3_viability: Viability Assessment in the Tox21 HCT-116 p53 Agonism Beta-lactamase Assay, Phase 3 (AID 2283593).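 Also: cells exposed to compound for 16 h before reading.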 An outline of the steps:
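HCT116 cells, 4000/well, dosed 5 h after plating by pin transfer (217-fold dilution from DMSO stock) and incubated 16 h at 37C, 5% CO2. Viability read as ATP luminescence with CellTiter-Glo after 30 min at room temperature.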

In assay [4] the target is Cellular tumor antigen p53 (Homo sapiens) (UniProt P04637). Put plainly: TOX21_p53_BLA_p3_ratio: Tox21 HCT-116 p53 Agonism Beta-lactamase Assay, Ratio, Phase 3 (AID 2283596). An outline of the steps: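 Cells were seeded at 4000/well, rested 5 h at 37C, then dosed with DMSO compound solutions (217-fold dilution) for 16 h. CCF4-AM substrate was loaded for 2 h at room temperature, and the 460/530 nm emission ratio was fitted for gain of signal versus DMSO.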

Assay [5] in a line: TOX21_p53_BLA_p4_viability: Viability Assessment in the Tox21 HCT-116 p53 Agonism Beta-lactamase Assay, Phase 4 (AID 2283597).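 Also: hits lower the luminescence signal meaning cytotoxicity.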 An outline of the steps:
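Readout: ATP luminescence (CellTiter-Glo), measured 30 min after reagent addition at RT. The reagent followed a 2 h CCF4-AM incubation, and the cells had been exposed to compound for 16 h at 37C.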

For assay [6], the target named is Cellular tumor antigen p53 (Homo sapiens) (UniProt P04637). The experiment in a line: TOX21_p53_BLA_p5_ratio: Tox21 HCT-116 p53 Agonism Beta-lactamase Assay, Ratio, Phase 5 (AID 2283599). An outline of the steps: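 HCT-116 p53-bla cells (4000/well) plated 5 h, dosed with compound (217-fold DMSO dilution) for 16 h at 37 C; CCF4-AM substrate 2 h at room temperature. Activity is the 460/530 nm emission ratio (405 nm excitation), fitted in gain-of-signal direction versus DMSO.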

The target is the same in assay [7]. The experiment in a line: TOX21_p53_BLA_p4_ratio: Tox21 HCT-116 p53 Agonism Beta-lactamase Assay, Ratio, Phase 4 (AID 2283601). An outline of the steps: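 HCT-116 p53 beta-lactamase reporter cells (4000/well) preincubated 5 h, then compound (217-fold dilution of DMSO stock) for 16 h at 37C. CCF4-AM substrate added 2 h at room temperature; 460/530 nm emission ratio fitted upward versus DMSO.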

A short description of assay [8]: TOX21_p53_BLA_p2_viability: Viability Assessment in the Tox21 HCT-116 p53 Agonism Beta-lactamase Assay, Phase 2 (AID 2283591).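 Also: compound exposure lasted 16 h at 37 °C; actives lower the ATP signal meaning cytotoxicity.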 An outline of the steps:
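HCT116 p53-bla cells, 4000/well, dosed after 5 h plating (217-fold dilution of DMSO stocks) and incubated 16 h at 37C. Viability taken as cellular ATP by CellTiter-Glo luminescence after 30 min RT; signal loss marks cytotoxicity.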

Assay [9] addresses Cellular tumor antigen p53 (Homo sapiens) (UniProt P04637). The experiment in a line: TOX21_p53_BLA_p2_ratio: Tox21 HCT-116 p53 Agonism Beta-lactamase Assay, Ratio, Phase 2 (AID 2283592). An outline of the steps: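 Plated HCT116 p53-bla cells (4000/well) received compound after 5 h, then 16 h at 37C/5% CO2. CCF4-AM added, 2 h RT. Ratio of 460 to 530 nm emission taken as the p53 reporter signal.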

The nature of assay [10]: TOX21_p53_BLA_p5_viability: Viability Assessment in the Tox21 HCT-116 p53 Agonism Beta-lactamase Assay, Phase 5 (AID 2283600). An outline of the steps:
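Workflow: seed 4000 cells per well, wait 5 h, add compounds (DMSO, 217-fold dilution), incubate 16 h, load CCF4-AM 2 h, add CellTiter-Glo, read luminescence after 30 min.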

Sequence of Cellular tumor antigen p53 (Homo sapiens) (P04637 whole entry, looked up): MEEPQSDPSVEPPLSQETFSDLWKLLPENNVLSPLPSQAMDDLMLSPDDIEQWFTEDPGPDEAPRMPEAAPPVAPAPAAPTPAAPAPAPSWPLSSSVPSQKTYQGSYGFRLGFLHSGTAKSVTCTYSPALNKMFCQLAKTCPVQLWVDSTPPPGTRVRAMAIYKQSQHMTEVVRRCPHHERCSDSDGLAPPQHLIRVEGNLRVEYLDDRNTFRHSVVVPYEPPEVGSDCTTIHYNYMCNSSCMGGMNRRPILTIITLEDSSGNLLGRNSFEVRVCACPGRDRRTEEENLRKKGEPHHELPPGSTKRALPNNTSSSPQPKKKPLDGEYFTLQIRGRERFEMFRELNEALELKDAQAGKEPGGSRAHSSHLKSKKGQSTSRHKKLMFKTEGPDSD

`O=C1CCC(=O)N1Cl`: in assay [1], the compound was called inactive.
Same read-out and setting: for `CCN(CC)c1ccc(C(=O)c2ccccc2C(=O)O)c(O)c1` the value was “inactive”.
As for `Oc1ccc(Cl)cc1Cc1cc(Cl)ccc1O`, the compound was called inactive in assay [2]. Further, the AC50 in [1] is 27 µM (active).
For the compound `O=S(=O)(O)c1cc(S(=O)(=O)O)c2ccc3c(S(=O)(=O)O)cc(S(=O)(=O)O)c4ccc1c2c43`, the compound was classed as inactive in [1].
Still for that read-out and setting: in the case of `CC[C@H]1OC(=O)[C@H](C)[C@@H](O[C@H]2C[C@@](C)(OC)[C@@H](O)[C@H](C)O2)[C@H](C)[C@@H](O[C@@H]2O[C@H](C)C[C@H](N(C)C)[C@H]2O)[C@](C)(O)C[C@@H](C)C(=NOCOCCOC)[C@H](C)[C@@H](O)[C@]1(C)O` it was “inactive”; in that of `O=C(O)CCCC[C@@H]1SC[C@@H]2NC(=O)N[C@@H]21`, “inactive”; in that of `c1ccc2c(c1)ccc1ncccc12`, “inactive”.
On the same count and under the same terms, in the case of `CC(CC=O)CCCC(C)(C)O` (centres undefined) it was “inactive”; in that of `C=CC(C)(CCC=C(C)C)OC(=O)CC(C)C` (centres undefined), “inactive”; in that of `c1cc(C(c2ccc(OCC3CO3)cc2)C(c2ccc(OCC3CO3)cc2)c2ccc(OCC3CO3)cc2)ccc1OCC1CO1` (centres undefined), “inactive”.
Turning to `NC(=O)C1CO1` (centres undefined), the compound was called inactive in assay [1].
The same measure, in the same setting: in the case of `COC(=O)c1ccccc1OC` it was “inactive”.
For the compound `CO[Si](CCC1CCC2OC2C1)(OC)OC` (centres undefined), the compound was called inactive in assay [2] and in [1].
Take `C=CC(=O)OCC(Br)CBr` (centres undefined): the compound was called inactive in assay [1].
On the same count and under the same terms, for `CCCC(C)CCC(C)=O` (centres undefined) the value was “inactive”; for `CCCCCCCC/C=C\CCCCCCCC(=O)OCCO`, “inactive”.
On the same count and under the same terms, in the case of `Cc1ccc(C2OC[C@@H]3OC(c4ccc(C)cc4)O[C@H]([C@H](O)CO)[C@@H]3O2)cc1` (some centres undefined) it was “inactive”; in that of `O=CC1CC1`, “inactive”.
Take `CCCCNc1ccc(NCCCC)c2c1C(=O)c1ccccc1C2=O`: the call in assay [2] and in assay [1] was inactive.
In the case of `C=COCCCC`, the call in [2] and in [1] was inactive.
In the case of `O=[N+]([O-])c1ccc(CO)cc1`, the outcome in [1] was inactive.
On the same count and under the same terms, for `CCOc1nc(F)cc2nc(S(=O)(=O)Nc3c(Cl)cccc3C(=O)OC)nn12` the value was “inactive”; for `O=C(c1ccccc1)C1CCC1`, “inactive”; for `CCCc1ccc(OC)cc1`, “inactive”.
The same measure, in the same setting: for `CCCCCCCC(C)=O` the value was “inactive”.
For `COc1ccc2nc(N)sc2c1`, the outcome in assay [2] and in assay [1] was inactive.
For `CC(C)=CC1CC(C)CCO1` (centres undefined), in [1], the result was inactive.
On the same count and under the same terms, in the case of `COCCCOCCCOC` it was “inactive”; in that of `O=C1Nc2ccccc2C1(c1ccc(O)cc1)c1ccc(O)cc1`, “inactive”; in that of `C=CC(=O)OCCOC1C2CCC1C1CC=CC12` (centres undefined), “inactive”.
On the same count and under the same terms, in the case of `CC(C)(C)c1ccc(N)cc1` it was “inactive”.
`C1=CCCC1`: the compound was classed as inactive in assay [2] and in assay [1].
For the compound `CCCCC/C=C\CCC=O`, the compound was classed as inactive in assay [2], in [1], in assay [3], in assay [4], in [5] and in assay [6]. Also, the result in [7] was inactive.
Turning to `COCc1c(C(C)C)nc(C(C)C)c(/C=C/[C@@H](O)C[C@@H](O)CC(=O)O)c1-c1ccc(F)cc1`, in assay [2], the AC50 was 0.0187 µM (active). Also, the compound was called inactive in assay [1], in assay [8], in assay [9], in assay [3], in [4] and in [5]. In addition, the result in assay [6], in assay [10] and in assay [7] was inactive.
`CC(C)(C)C1CCCCC1=O` (centres undefined): the call in assay [1] was inactive.
In the case of `CCCCCCCCCCCCCCCC[n+]1ccccc1`, the AC50 in assay [1] was 26.6 µM (active).
Turning to `OCCCS`, the result in assay [1] was inactive.
Turning to `CC(C)(c1cc(Br)c(OCCO)c(Br)c1)c1cc(Br)c(OCCO)c(Br)c1`, the AC50 in assay [1] is 23.3 µM (active); in assay [8], 37.3 µM (active); in assay [9] it was 10.8 µM (active); in assay [3], 55 µM (active); in [4] it was 19.9 µM (active); in assay [5], 53.1 µM (active). For the same compound, the concentration at half-maximal activity (AC50) in assay [6] is 40.1 µM (active); in assay [10] it was 60.1 µM (active); in [7] it was 50.1 µM (active).
In the case of `O=c1cc(-c2ccccc2)oc2ccccc12`, the compound was classed as inactive in assay [1].
Same read-out and setting: in the case of `CC(C)C(=O)C(C)C` it was “inactive”.
On to `CCCCCCCC[N+](C)(CCCCCCCC)CCCCCCCC`, for which, in assay [1], the AC50 is 9.48 µM (active).
For `Cc1ccc2oc(=O)ccc2c1`, the compound was called inactive in [1].
Turning to `Cc1cc(O)c(Cl)c(C)c1Cl`, the compound was called inactive in assay [1]. The half-maximal activity concentration (AC50) is 57 µM (active) in [8]; 73.9 µM (active) in assay [9]; 57.8 µM (active) in [3]; 85 µM (active) in [4]; 61.7 µM (active) in assay [5]; 77.1 µM (active) in assay [6]. The AC50 was 70.1 µM (active) in assay [10] and 74.9 µM (active) in [7].
`CC(C)c1ccc2cc(C(C)C)ccc2c1`: the result in assay [1] was inactive.
The same measure, in the same setting: in the case of `CCCCCC(C)O` (centres undefined) it was “inactive”.
Same read-out and setting: in the case of `C[Si](C)(C)O[Si](O)(O)O` it was “inactive”; in that of `Clc1nc2ccccc2s1`, “inactive”.
Same read-out and setting: in the case of `O=c1c2ccccc2oc2ccccc12` it was “inactive”.
`CC(=O)OCc1ccco1`: the call in assay [1] was inactive.
Still for that read-out and setting: in the case of `CCCCCCCCCCCCCCCC(=O)OCC` it was “inactive”.
With `CC1(C)O[C@@H]2C[C@H]3[C@@H]4C[C@H](F)C5=CC(=O)C=C[C@]5(C)[C@@]4(F)[C@@H](O)C[C@]3(C)[C@]2(C(=O)CO)O1`, the call in assay [1] was inactive.
As to `Cn1c(=O)[nH]c2ncn(C)c2c1=O`, in assay [1], the compound was called inactive.
As to `[Cl][In]([Cl])[Cl]`, the result in assay [1], in assay [8], in [9], in assay [3], in assay [4] and in [5] was inactive. The outcome in assay [6], in [10] and in assay [7] was inactive.
With `Nc1ccc2cc3ccccc3cc2c1`, in assay [1], the outcome was inactive.
In the case of `O=C(O)CC(C(=O)O)C(CC(=O)O)C(=O)O` (centres undefined), the outcome in [1], in assay [8], in [9], in assay [3], in assay [4] and in assay [5] was inactive. Further, the result in [6], in assay [10] and in assay [7] was inactive.
In the case of `C#CC1(O)CC[C@H]2[C@@H]3CCC4=CCCC[C@@H]4[C@H]3CC[C@@]21C` (some centres undefined), the AC50 in assay [1] is 42.3 µM (active); in assay [8], 57.2 µM (active); in assay [9], 87.7 µM (active); in [3], 83.3 µM (active); in assay [4] it was 86.1 µM (active); in assay [5] it was 55.7 µM (active). Also, the AC50 in assay [6] was 86.1 µM (active); in assay [10], 46.1 µM (active); in assay [7] it was 84.8 µM (active). The compound was called inactive in assay [8], in [9], in [3] and in assay [10].
In the case of `CC(=O)OC1C2(C)CCC(C2)C1(C)C` (centres undefined), the compound was classed as inactive in assay [1].
Still for that read-out and setting: in the case of `CCc1c(C(=O)O)c(=O)cnn1-c1ccc(Cl)cc1` it was “inactive”.
On the same count and under the same terms, in the case of `S=C(NC1CCCCC1)NC1CCCCC1` it was “inactive”.
